# Assay results taken from paper PMC11006913.
# Changes are numbered by the printed parent chain.
# How the values were obtained:
# Experiment in all cases: PBM; 200 nM protein, PBS
# Details in all cases: dsDNA, one strand shown
# NKX2-5 [1] = biological target: NKX2-5 (Homo sapiens, UniProt P52952 125-210, R139K)
# HOXB4 [2] = biological target: HOXB4 (Homo sapiens, UniProt P17483 148-234)
# VENTX [3] = biological target: T1, VENTX (Homo sapiens, UniProt O95231 78-163, R121Q)
# T1 sequence: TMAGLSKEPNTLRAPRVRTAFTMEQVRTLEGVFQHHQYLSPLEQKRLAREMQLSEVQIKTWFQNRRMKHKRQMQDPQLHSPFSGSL
# VENTX [4] = biological target: T2, VENTX (Homo sapiens, UniProt O95231 78-163)
# T2 sequence: T1 sequence with Q44R
# VENTX [5] = biological target: T3, VENTX (Homo sapiens, UniProt O95231 78-163, Y115F)
# T3 sequence: T1 sequence with Y38F, Q44R
# HOXB4 [6] = biological target: HOXB4 (Homo sapiens, UniProt P17483 148-234, V174I)
# HOXB4 (Homo sapiens, UniProt P17483 148-234, V174I), sequence (P17483 148-234 V174I): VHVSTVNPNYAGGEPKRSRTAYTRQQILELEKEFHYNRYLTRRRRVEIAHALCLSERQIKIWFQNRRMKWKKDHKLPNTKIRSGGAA
# ALX1 [7] = biological target: ALX1 (Homo sapiens, UniProt Q15699 118-204, L144V)
# ALX1 (Homo sapiens, UniProt Q15699 118-204, L144V), sequence (Q15699 118-204 L144V): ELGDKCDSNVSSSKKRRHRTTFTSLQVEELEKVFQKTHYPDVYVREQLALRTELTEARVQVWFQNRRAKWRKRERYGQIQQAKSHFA
# ALX1 [8] = biological target: ALX1 (Homo sapiens, UniProt Q15699 118-204, L144R)
# ALX1 (Homo sapiens, UniProt Q15699 118-204, L144R), sequence (Q15699 118-204 L144R): as the sequence (Q15699 118-204 L144V) above, with V27R counted along it
# ALX1 [9] = biological target: ALX1 (Homo sapiens, UniProt Q15699 118-204)
# ALX1 (Homo sapiens, UniProt Q15699 118-204), sequence (Q15699 118-204): as the sequence (Q15699 118-204 L144V) above, with V27L counted along it
# NKX2-5 [10] = biological target: NKX2-5 (Homo sapiens, UniProt P52952 125-210)
# NKX2-5 (Homo sapiens, UniProt P52952 125-210), sequence (P52952 125-210): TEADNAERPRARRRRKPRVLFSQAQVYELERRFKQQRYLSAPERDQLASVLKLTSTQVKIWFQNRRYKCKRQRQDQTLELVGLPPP
# NKX2-4 [11] = biological target: T4, NKX2-4 (Homo sapiens, UniProt Q9H2Z4 175-261, P217L)
# T4 sequence: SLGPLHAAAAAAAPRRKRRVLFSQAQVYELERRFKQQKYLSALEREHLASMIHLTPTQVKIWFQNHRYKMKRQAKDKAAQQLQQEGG
# NKX2-4 [12] = biological target: T5, NKX2-4 (Homo sapiens, UniProt Q9H2Z4 175-261, T231S)
# T5 sequence: T4 sequence with L43P, T57S
# NKX2-4 [13] = biological target: T6, NKX2-4 (Homo sapiens, UniProt Q9H2Z4 175-261)
# T6 sequence: T4 sequence with L43P
# NKX2-6 [14] = biological target: T7, NKX2-6 (Homo sapiens, UniProt A6NCS4 118-204, R150C)
# T7 sequence: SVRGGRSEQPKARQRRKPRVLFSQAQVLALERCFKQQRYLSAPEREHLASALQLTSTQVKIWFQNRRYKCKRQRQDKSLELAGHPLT
# NKX2-6 [15] = biological target: T8, NKX2-6 (Homo sapiens, UniProt A6NCS4 118-204)
# T8 sequence: T7 sequence with C33R
# NKX2-4 [16] = biological target: T9, NKX2-4 (Homo sapiens, UniProt Q9H2Z4 175-261, R246Q)
# T9 sequence: T4 sequence with L43P, R72Q
# HOXB9 = HOXB9 (Homo sapiens, UniProt P17482 171-250, R186Q)
# HOXB9, sequence (P17482 171-250 R186Q): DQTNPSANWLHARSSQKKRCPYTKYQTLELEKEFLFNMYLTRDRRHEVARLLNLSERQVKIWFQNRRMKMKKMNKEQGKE
# NKX2-6 [17] = biological target: T10, NKX2-6 (Homo sapiens, UniProt A6NCS4 118-204, F151L)
# T10 sequence: T7 sequence with C33R, F34L
# NKX3-2 [18] = biological target: NKX3-2 (Homo sapiens, UniProt P78367 192-278, P234S)
# NKX3-2 (Homo sapiens, UniProt P78367 192-278, P234S), sequence (P78367 192-278 P234S): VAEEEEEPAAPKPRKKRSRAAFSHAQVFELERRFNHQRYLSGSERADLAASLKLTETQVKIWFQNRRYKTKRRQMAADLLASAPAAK
# NKX3-2 [19] = biological target: NKX3-2 (Homo sapiens, UniProt P78367 192-278)
# NKX3-2 (Homo sapiens, UniProt P78367 192-278), sequence (P78367 192-278): as the sequence (P78367 192-278 P234S) above, with S43P counted along it
# NKX2-5 (Homo sapiens, UniProt P52952 125-210, R139K), sequence (P52952 125-210 R139K): as the sequence (P52952 125-210) above, with R15K counted along it
# HOXB4 (Homo sapiens, UniProt P17483 148-234), sequence (P17483 148-234): as the sequence (P17483 148-234 V174I) above, with I27V counted along it
sequence,measurement,setting,value
CTAATTGC,binding signal,NKX2-5 [1],"10.9 upbm affinity estimate (log intensity, higher = more binding, comparable within an allelic series)"
same,binding signal,HOXB4 [2],"12.9 upbm affinity estimate (log intensity, higher = more binding, comparable within an allelic series)"
same,binding signal,VENTX [3],"12.3 upbm affinity estimate (log intensity, higher = more binding, comparable within an allelic series)"
same,binding signal,VENTX [4],"12.7 upbm affinity estimate (log intensity, higher = more binding, comparable within an allelic series)"
same,binding signal,VENTX [5],"12 upbm affinity estimate (log intensity, higher = more binding, comparable within an allelic series)"
same,binding signal,HOXB4 [6],"13.7 upbm affinity estimate (log intensity, higher = more binding, comparable within an allelic series)"
same,binding signal,ALX1 [7],"11.5 upbm affinity estimate (log intensity, higher = more binding, comparable within an allelic series)"
same,binding signal,ALX1 [8],"11 upbm affinity estimate (log intensity, higher = more binding, comparable within an allelic series)"
same,binding signal,ALX1 [9],"12.2 upbm affinity estimate (log intensity, higher = more binding, comparable within an allelic series)"
same,binding signal,NKX2-5 [10],"11.1 upbm affinity estimate (log intensity, higher = more binding, comparable within an allelic series)"
ATTACGTA,binding signal,NKX2-5 [1],"10.3 upbm affinity estimate (log intensity, higher = more binding, comparable within an allelic series)"
same,binding signal,NKX2-5 [10],"10.3 upbm affinity estimate (log intensity, higher = more binding, comparable within an allelic series)"
CGGACCCG,binding signal,NKX2-5 [1],"8.84 upbm affinity estimate (log intensity, higher = more binding, comparable within an allelic series)"
same,binding signal,HOXB4 [2],"8.04 upbm affinity estimate (log intensity, higher = more binding, comparable within an allelic series)"
same,binding signal,HOXB4 [6],"7.9 upbm affinity estimate (log intensity, higher = more binding, comparable within an allelic series)"
same,binding signal,NKX2-5 [10],"8.79 upbm affinity estimate (log intensity, higher = more binding, comparable within an allelic series)"
CCGCGTCG,binding signal,NKX2-5 [1],"9.03 upbm affinity estimate (log intensity, higher = more binding, comparable within an allelic series)"
same,binding signal,HOXB4 [2],"7.75 upbm affinity estimate (log intensity, higher = more binding, comparable within an allelic series)"
same,binding signal,HOXB4 [6],"7.36 upbm affinity estimate (log intensity, higher = more binding, comparable within an allelic series)"
same,binding signal,NKX2-5 [10],"8.95 upbm affinity estimate (log intensity, higher = more binding, comparable within an allelic series)"
GCCACTTA,binding signal,NKX2-5 [1],"13.3 upbm affinity estimate (log intensity, higher = more binding, comparable within an allelic series)"
same,binding signal,NKX2-4 [11],"12.7 upbm affinity estimate (log intensity, higher = more binding, comparable within an allelic series)"
same,binding signal,NKX2-4 [12],"13 upbm affinity estimate (log intensity, higher = more binding, comparable within an allelic series)"
same,binding signal,NKX2-4 [13],"12.5 upbm affinity estimate (log intensity, higher = more binding, comparable within an allelic series)"
same,binding signal,NKX2-6 [14],"12.2 upbm affinity estimate (log intensity, higher = more binding, comparable within an allelic series)"
same,binding signal,NKX2-6 [15],"14 upbm affinity estimate (log intensity, higher = more binding, comparable within an allelic series)"
same,binding signal,NKX2-4 [16],"13.2 upbm affinity estimate (log intensity, higher = more binding, comparable within an allelic series)"
same,binding signal,HOXB9,"10 upbm affinity estimate (log intensity, higher = more binding, comparable within an allelic series)"
same,binding signal,NKX2-6 [17],"11.2 upbm affinity estimate (log intensity, higher = more binding, comparable within an allelic series)"
same,binding signal,NKX3-2 [18],"13.3 upbm affinity estimate (log intensity, higher = more binding, comparable within an allelic series)"
same,binding signal,NKX2-5 [10],"13.1 upbm affinity estimate (log intensity, higher = more binding, comparable within an allelic series)"
same,binding signal,NKX3-2 [19],"13.4 upbm affinity estimate (log intensity, higher = more binding, comparable within an allelic series)"
CCGGCGCG,binding signal,NKX2-5 [1],"8.28 upbm affinity estimate (log intensity, higher = more binding, comparable within an allelic series)"
same,binding signal,ALX1 [7],"6.28 upbm affinity estimate (log intensity, higher = more binding, comparable within an allelic series)"
same,binding signal,ALX1 [8],"6.34 upbm affinity estimate (log intensity, higher = more binding, comparable within an allelic series)"
same,binding signal,ALX1 [9],"6.04 upbm affinity estimate (log intensity, higher = more binding, comparable within an allelic series)"
same,binding signal,NKX2-5 [10],"8.51 upbm affinity estimate (log intensity, higher = more binding, comparable within an allelic series)"
CCCACTTA,binding signal,NKX2-5 [1],"13 upbm affinity estimate (log intensity, higher = more binding, comparable within an allelic series)"
same,binding signal,NKX2-4 [11],"12.7 upbm affinity estimate (log intensity, higher = more binding, comparable within an allelic series)"
same,binding signal,NKX2-4 [12],"13 upbm affinity estimate (log intensity, higher = more binding, comparable within an allelic series)"
same,binding signal,NKX2-4 [13],"12.6 upbm affinity estimate (log intensity, higher = more binding, comparable within an allelic series)"
same,binding signal,NKX2-6 [14],"12.2 upbm affinity estimate (log intensity, higher = more binding, comparable within an allelic series)"
same,binding signal,NKX2-6 [15],"13.7 upbm affinity estimate (log intensity, higher = more binding, comparable within an allelic series)"
same,binding signal,NKX2-4 [16],"13.1 upbm affinity estimate (log intensity, higher = more binding, comparable within an allelic series)"
same,binding signal,NKX2-6 [17],"11.1 upbm affinity estimate (log intensity, higher = more binding, comparable within an allelic series)"
same,binding signal,NKX3-2 [18],"13.2 upbm affinity estimate (log intensity, higher = more binding, comparable within an allelic series)"
same,binding signal,NKX2-5 [10],"12.9 upbm affinity estimate (log intensity, higher = more binding, comparable within an allelic series)"
same,binding signal,NKX3-2 [19],"13.2 upbm affinity estimate (log intensity, higher = more binding, comparable within an allelic series)"
CTTAAGTA,binding signal,NKX2-5 [1],"12.9 upbm affinity estimate (log intensity, higher = more binding, comparable within an allelic series)"
same,binding signal,NKX2-4 [11],"12.6 upbm affinity estimate (log intensity, higher = more binding, comparable within an allelic series)"
same,binding signal,NKX2-4 [12],"12.9 upbm affinity estimate (log intensity, higher = more binding, comparable within an allelic series)"
same,binding signal,NKX2-4 [13],"12.5 upbm affinity estimate (log intensity, higher = more binding, comparable within an allelic series)"
same,binding signal,NKX2-6 [14],"11.7 upbm affinity estimate (log intensity, higher = more binding, comparable within an allelic series)"
same,binding signal,ALX1 [7],"9.02 upbm affinity estimate (log intensity, higher = more binding, comparable within an allelic series)"
same,binding signal,NKX2-6 [15],"13.7 upbm affinity estimate (log intensity, higher = more binding, comparable within an allelic series)"
same,binding signal,ALX1 [8],"8.85 upbm affinity estimate (log intensity, higher = more binding, comparable within an allelic series)"
same,binding signal,NKX2-4 [16],"13.1 upbm affinity estimate (log intensity, higher = more binding, comparable within an allelic series)"
same,binding signal,NKX2-6 [17],"10.9 upbm affinity estimate (log intensity, higher = more binding, comparable within an allelic series)"
same,binding signal,ALX1 [9],"9.39 upbm affinity estimate (log intensity, higher = more binding, comparable within an allelic series)"
same,binding signal,NKX2-5 [10],"12.8 upbm affinity estimate (log intensity, higher = more binding, comparable within an allelic series)"
